Results filed as inconclusive are left out. Activity calls are given as the source filed them. The call rests on the fitted dose curve; in most records, active means well fitted inhibition curve with a large enough effect; inconclusive means small, poorly fitted or top-dose-only effect; inactive means no such curve, though single readings can be large or run the other way.
Test: Primary qHTS for small molecule stabilizers of the endoplasmic reticulum resident proteome: Secreted ER Calcium Modulated Protein (SERCaMP) assay (AID 1508630)
Conditions: SH-SY5Y GLuc-SERCaMP (Gaussia luciferase released on ER calcium loss) secretion, thapsigargin, luminescence; series mostly up to 38.4 µM
Outline: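 The SH-SY5Y reporter protocol was run at 3 concentrations up to 38.3 uM (primary) or 11 concentrations (follow-up): 16 h compound, 100 nM thapsigargin for 4 h, then extracellular luciferase luminescence.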

Potency, inactive:
COc1c(C2=CC(=O)N(C)C2=O)c2c(n1C)C(=O)c1ccccc1C2=O
C=C[C@@H](C1=CC(=O)C(OC)=C(OC)C1=O)c1ccccc1
CC1=C2C(=CO[C@H](C)[C@H]2C)C(=O)C(C(=O)O)=C1O
C=C1C[C@@]23CC4C5[C@@]6(C)C[C@H](O)C[C@@]57C2[C@H](O)[C@@H]1[C@H](O)[C@H]3[C@H]7N4C6
COc1c2c(cc3c1C(CC(O)C(C)C)N(C)CC3)OCO2 (stereo not given)
CN(C)CCc1cc2c(c3c1ccc1ccccc13)OCO2
COc1ccc([C@H]2O[C@@H](c3ccc(OC)c(OC)c3)[C@H](C)[C@@H]2C)cc1OC
O=C(O)C(O)C(O)(Cc1ccc(O)cc1)C(=O)O (stereo not given)
COc1ccc(C(=O)OC2CC3CC[C@H](C2)N3C(C)=O)cc1OC (stereo not given in full)
C=C1C[C@H](OC(=O)C(C)(O)CCl)C2C(=C)C(=O)O[C@@H]2C2C1C[C@H](O)[C@]2(O)CCl (stereo not given in full)
O=C1c2ccccc2-n2c1nc1ccccc1c2=O
O=C1CC(c2ccc(O[C@@H]3OC(CO)[C@@H](O)C(O)C3O)cc2)Oc2cc(O)ccc21 (stereo not given in full)
COc1c2c(cc3c1C(CC(=O)c1c(O)c(OC)c4occc4c1OC)[N+](C)(C)CC3)OCO2 (stereo not given)
COc1ccc(/C=C/C(=O)/C=C/c2ccc(OC)cc2OC)c(OC)c1
Cc1cn2c(=O)c3ccccc3nc2n2c(=O)c3ccccc3nc12
COc1c2c(cc3c1C(NC(N)=O)[N+](C)(C)CC3)OCO2 (stereo not given)
COc1ccccc1Oc1coc2cc(O)ccc2c1=O
O=C(NC[C@H](O)c1ccccc1)c1ccccc1
CCOC(=O)c1ncc2[nH]c3cccc(OC(C)C)c3c2c1C
O=c1oc2cc(O)ccc2cc1-c1ccc2c(c1)OCCO2
COc1cc2c(cc1O)-c1ccccc1CN(C)C2
CC(C)=CCn1cnc2c1c(=O)n(C)c(=O)n2C
CN1C(=O)N(C)C2=NNC=NC2(O)C1=O (stereo not given)
CC(C)=CCCC1=CC[C@H](C(=O)O)[C@H](C(=O)O)C1
CC(C)C1NC(C(=O)O)Cc2c1[nH]c1ccccc21 (stereo not given)
COc1c(CO)cc(CO)cc(CO)c1=O
O=C(O)C1Cc2c([nH]c3ccccc23)C(c2coc3ccccc3c2=O)N1 (stereo not given)
CC1=CC[C@@]2(CO)COC(c3ccccc3O)C1C2 (stereo not given in full)
COc1cccc2c3c(c(C)nc12)CC(CO)O3 (stereo not given)
COc1ccc(C(=O)N(O)c2ccccc2)cc1
CC(=O)OC[C@@]1(O)C[C@@]23CC[C@@H]4c5ccoc5CC[C@@]4(C)[C@@H]2CCC1C3
C/C=C(\C)C(=O)O[C@H]1CC(C)=C2C(=O)C=C(C)C2[C@@H]2OC(=O)[C@@](C)(OC(=O)C=C(C)C)C21 (stereo not given in full)
COc1ccc(C2c3cc(OC)c(OC)cc3Cc3c4cc(OC)c(OC)cc4cc[n+]32)cc1OC (stereo not given)
COc1cc2c(cc1OC)C(c1ccccc1)=NCC2
COc1ccc(C2c3[nH]c4ccccc4c3CC3C(=O)N(CCc4ccc(OC)c(OC)c4)CC(=O)N32)cc1 (stereo not given)
C=C[C@]1(C)Cc2occ(C)c2C[C@H]1C(=C)C(=O)O
CC1=C(C(=O)O)N2C(=O)[C@@H](NC(=O)[C@H](N)C3=CCC=CC3)[C@@H]2SC1
COc1ccc(/C=C/c2cc(OC)c(OC)cc2CC[N+](C)(C)C)cc1
COC(C)C(C(=O)OCC1=CCN2CC[C@H](O)[C@@H]12)C(C)C (stereo not given in full)
COc1ccc(-c2cc3ccccc3c(=O)o2)cc1

— PubChem BioAssay (NCATS)
